Experimental data reported in ChEMBL document CHEMBL1201862, “PubChem BioAssay data set” (2004).
Among all 57,000 sequences or so, about 4,200 (7.4%) were called active. Cut-off read from the data, not from the text of the source: active = GI50 up to about 1.1 µM and inactive = higher. Not all results are given here. Measured potencies and affinities stand elsewhere.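 Method: 48-hour compound exposure of cells in 96-well plates, five concentrations, linear interpolation of endpoints. GI50 marks 50% less growth.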

tested on: UACC-62; assay: NCI tumour cell line growth inhibition, 48 h

Substance | GI50
[Bis(aminomethyl)tetramethylenesilane]dichloropaltinum(II), CHEMBL2146205 | 16 µM
[Bis(aminomethyl)ethylmethylsilane]tetrachloroplatinum(IV), CHEMBL2146192 | 2.39 µM
CISPLATIN, CHEMBL11359 | 1.18 µM
[Bis(aminomethyl)dimethylsilane]tetrachloroplatinum(IV), CHEMBL2146190 | 4.57 µM
[Bis(aminomethyl)diethylsilane]tetrachloroplatinum(IV), CHEMBL2146203 | 3.93 µM
[Bis(aminomethyl)pentamethylenesilane]tetrachloropaltinum(IV), CHEMBL2146204 | 0.935 µM
cis-Bis[[(trimethylsilyl)methyl]amino]tetrachloroplatinum(IV), CHEMBL2146191 | 5.21 µM
[Bis(aminomethyl)pentamethylenesilane]dichloropaltinum(II), CHEMBL2146202 | 2.72 µM
[Bis(aminomethyl)dimethylsilane]dichloroplatinum (II), CHEMBL2146201 | 15.3 µM
mu-(1,7-nanodiamine-N,N')bis-(cis-aminedichloroplatimum (II)), CHEMBL2146215 | 3.44 µM
[Bis(aminomethyl)tetramethylenesilane]tetrachloropaltinum(IV), CHEMBL2146189 | 3.87 µM
